Data on 40 compounds can be found in PubChem BioAssay (NCI).

Several values for one entry are separate records, joined by “and”; a condition that tells them apart may be missing. Equal entries are not always repeated. About 83,000 compounds went through this panel and 20% of them were active in at least one assay; those are over-represented in the sample as a whole.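 Each cell line was grown in a 96-well plate and treated with one concentration of compound for 48 hours. Values below 10 were considered active.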 Unmarked numbers belong to inactive results. Activity calls are given as the source filed them.

This assay deals with MDA-MB-468 breast. In words: NCI-60 one-dose screen, 48 h (100 = growth as untreated, 0 = no growth, -100 = all killed). Conditions: 10 µM unless noted.
`CCN(CC)CCC(=O)c1ccc(OC)c2ccccc12`: the growth was 49.7%. On to `COc1cc2cc(NCc3ccc(Cl)cc3)nc(C)c2cc1OC`, for which the growth is 63.4%. The same measure for `COc1cc(-c2csc(NC(=O)Nc3ccc(Cl)cc3Cl)n2)cc(OC)c1OC`: 17.7%; for `CCSC1=CC(=O)c2ccccc2C1=O`: -88.1% (active); for `CC1=NNC(=O)C1CCC(=O)N/N=C(\C)c1ccc2ccccc2c1` (stereo not given): 119%. Take `COc1ccc(-c2nc(N/N=C/c3ccco3)nc(N3CCOCC3)c2C#N)cc1`: the growth is 36%. Turning to `Cn1cnc2c(F)c(Nc3ccc(Br)cc3Cl)c(C(=O)NOCCO)cc21`, the growth was 92.5%.

On to `COC(=O)[C@]12CC[C@@H](C)[C@H](C)[C@@H]1C1=CC[C@@H]3[C@@]4(C)C[C@@H](O)[C@H](O)[C@@](C)(CO)C4=CC[C@@]3(C)[C@]1(C)CC2`, for which the growth is -66.4% (active). To `COC(=O)CC/C(C)=N\Nc1ccc([N+](=O)[O-])cc1` belongs 71.1%; to `CC(O)CCC(C)[N+](=O)[O-]` (stereo not given), 107%; to `CN(C)CCN(Cc1ccccc1)c1ccccc1`, 103%. As for `CCOC(=O)c1sc2nc(-c3cc(OC)c(OC)c(OC)c3)nc(N3CCOCC3)c2c1C`, the growth was 11.3%. To `O=C(O)c1cc2ccccc2s1` belongs 112%; to `CCN(CC)Cc1cc(Nc2c3ccccc3nc3cc(Cl)ccc23)ccc1O`, -72.4% (active). The same measure for `COc1ccc(C(=O)/C=C/c2ccccn2)c(O)c1`: 57.1%; for `Cc1cc(=O)[nH]c(O)c1C#N`: 97.5% and 95.9% and 111%; for `O=C1OCC2=C1C(c1cccc([N+](=O)[O-])c1)c1cc3c(cc1N2CCO)CCC3` (stereo not given): 4.98% (active). Turning to `COc1cc2c(c(OC)c1OC)CCC(c1cccc(C(=O)Nc3ccc([N+](=O)[O-])cc3)c1)O2` (stereo not given), the growth was 38.2%. To `CC(=O)O[C@H]1[C@H](CC#CC#CC[C@@H]2C[C@]3(C)[C@H]4CC=C5[C@H]6[C@@H](C)[C@H](C)CC[C@]6(C(=O)NCCCCCCCCN)CC[C@@]5(C)[C@]4(C)CC[C@H]3C(C)(C)[C@H]2OC(C)=O)C[C@]2(C)[C@H]3CC=C4[C@H]5[C@@H](C)[C@H](C)CC[C@]5(C(=O)NCCCCCCCCN)CC[C@@]4(C)[C@]3(C)CC[C@H]2C1(C)C` belongs 73.5%. To `COC(=O)Cc1cc(COC(C)=O)ccc1C` belongs 108%. With `O=S(=O)(Nc1ccc2ccccc2c1)N1CCCCC1`, the growth is 12.8%.

On to `ONc1nc(NO)c2[nH]cnc2n1`, for which the growth is 47.6%. The same measure for `O=C(CN1CCN(c2cc3c(cc2F)c(=O)c(C(=O)O)cn3C2CC2)CC1)Nc1nc(-c2ccccc2)cs1`: 37.4%. For the compound `CCOC(=O)C(=Cc1cccc(C#N)c1)C(=O)OCC`, the growth is 43%. `CCCCc1oc2ccccc2c1C(=O)c1cc(I)c(OCCN(CC)CC)c(I)c1`: the growth was -87.4% (active). The same measure for `Cc1ccc2nc(NC(=O)CSC(=S)N3CCN(Cc4ccccc4)CC3)sc2c1`: -76.4% (active). With `Cc1ccc(Nc2ccc(Nc3ccc(C)cc3)c3c2C(=O)c2cccc(O)c2C3=O)cc1`, the growth was 83.3%. To `COc1ccc(C(=O)CC(CC(=O)c2ccc(OC)cc2)c2c(C)nn(-c3ccccc3)c2Cl)cc1` belongs 96.4%; to `Cn1cc(-c2ccc3nc(-c4ccc(CC(=O)Nc5cc(C(C)(C)C)no5)cc4)cnc3c2)cn1`, 14.8% [30 µM]. As for `CCCn1cc2c(=O)nc3sc(Cc4ccccc4)c(C)n3c2n1`, the growth is 111%. To `COc1cc(NC(=O)CCSc2nc3ccccc3c(=O)n2CCc2ccccn2)cc(OC)c1OC` belongs 91.8%.

With `O=C(N/N=C/c1ccc(O)cc1O)c1ccc(Nc2ccnc(C(F)(F)F)c2)cc1`, the growth was 29.5%. To `CCCCn1c(-c2ccc(O)cc2)cn2c3c(=O)[nH]c(=O)n(C)c3nc12` belongs 43.4%; to `O=C1[C@H]2Cc3c([nH]c4ccccc34)[C@H](c3ccc(Cl)cc3)N2C(=O)CN1C1CCN(Cc2c(Cl)cccc2Cl)CC1`, 57.5%; to `Cc1nc2sc(C(=O)Nc3ccccc3)c(N)c2cc1C(C)O` (stereo not given), 28.6%. With `COc1cc(-c2nc3sccn3c2-c2ccnc(NCCNS(=O)(=O)c3ccc(F)cc3)n2)ccc1F`, the growth is 4.24% (active). As to `CCn1cnc(C[C@H](NC(=O)[C@H](CCCCNC(=O)Nc2cc(C(F)(F)F)cc(C(F)(F)F)c2)NC(=O)Nc2cc(C(F)(F)F)cc(C(F)(F)F)c2)C(=O)OC)c1`, the growth is -21% [100 µM] (active).

As for `COc1cc(C(=O)n2nc(-c3cc(OC)c(OC)c(OC)c3)nc2N)cc(OC)c1OC`, the growth is 101%.

With `Fc1ccc(C2CC(c3cccc(Nc4ccncc4)c3)=NN2c2ccccc2)cc1` (stereo not given), the growth is -2.33% (active). To `CCCN1C=C/C(=C\C(=O)n2ccc3ccccc32)c2ccccc21` belongs 7.36% (active).
